From PubChem BioAssay AID1159580 (chemical genetic matrix, 2015)
Screen size: about 5,500 compounds; about 2,000 (36%) were called active. Another 18% or so got no clear call; they are omitted. Cut-off read from the data, not from the text of the source: active = normalized growth mostly below about 0.91 (no sharp cut-off); inconclusive = no clear call, values can overlap the other calls; inactive = mostly above about 0.92. The list shows a part of the results.

Assay: chemical genetic growth profiling, strain panel (AID 1159580);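 note: tested at 20 µM; growth read once vehicle control cultures reached saturation at 30 °C; 1 = growth at the plate median or of vehicle wells; lower values mean less growth of the strain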
Details: S. cerevisiae deletion strains, growth OD
[1] = locus YAR019C, strain CDC15, active compounds read low
[2] = locus YBL105C, strain PKC1, active compounds read low
[3] = locus YBR135W, strain CKS1, active compounds read low
[4] = locus YBR136W, strain MEC1, active compounds read low
[5] = locus YBR160W, strain CDC28, active compounds read low
[6] = locus YDL017W, strain CDC7, active compounds read low
[7] = locus YDL028C, strain MPS1, active compounds read low
[8] = locus YDL101C, strain DUN1, active compounds read low
[9] = locus YDL108W, strain KIN28, active compounds read low
[10] = locus YDL132W, strain cdc53, active compounds read low
[11] = locus YDL214C, strain PRR2, active compounds read low
[12] = locus YDR052C, strain DBF4, active compounds read low
[13] = locus YDR054C, strain cdc34, active compounds read low
[14] = locus YDR226W, strain ADK1, active compounds read low
[15] = locus YDR477W, strain SNF1, active compounds read low
[16] = locus YER123W, strain YCK3, active compounds read low
[17] = locus YER133W, strain GLC7, active compounds read low
[18] = locus YFL009W, strain cdc4, active compounds read low
[19] = locus YFL029C, strain CAK1, active compounds read low
[20] = locus YFR003C, strain YPI1, active compounds read low
[21] = locus YFR019W, strain FAB1, active compounds read low
[22] = locus YFR028C, strain CDC14, active compounds read low
[23] = locus YGR040W, strain KSS1, active compounds read low
[24] = locus YGR052W, strain FMP48, active compounds read low
[25] = locus YGR092W, strain DBF2, active compounds read low
[26] = locus YHR030C, strain SLT2, active compounds read low
[27] = locus YHR079C, strain IRE1, active compounds read low
[28] = locus YHR082C, strain KSP1, active compounds read low
[29] = locus YHR205W, strain SCH9, active compounds read low
[30] = locus YIL147C, strain SLN1, active compounds read low
[31] = locus YJL095W, strain BCK1, active compounds read low
[32] = locus YJL128C, strain PBS2, active compounds read low
[33] = locus YJL157C, strain FAR1, active compounds read low
[34] = locus YJR016C, strain ILV3, active compounds read low
[35] = locus YJR066W, strain TOR1 (second series), active compounds read low
[36] = locus YJR066W, strain TOR1, active compounds read low
[37] = locus YKL048C, strain ELM1, active compounds read low
[38] = locus YKL067W, strain YNK1, active compounds read low
[39] = locus YKL101W, strain HSL1, active compounds read low
[40] = locus YKL193C, strain SDS22, active compounds read low
[41] = locus YKL203C, strain TOR2, active compounds read low
[42] = locus YLR113W, strain HOG1, active compounds read low
[43] = locus YLR133W, strain CKI1, active compounds read low
[44] = locus YLR403W, strain SFP1, active compounds read low
[45] = locus YML070W, strain DAK1, active compounds read low
[46] = locus YMR001C, strain CDC5, active compounds read low
[47] = locus YMR205C, strain PFK2 (second series), active compounds read low
[48] = locus YMR277W, strain FCP1, active compounds read low
[49] = locus YNL006W, strain LST8, active compounds read low
[50] = locus YNL020C, strain ARK1, active compounds read low
[51] = locus YNL161W, strain CBK1, active compounds read low
[52] = locus YNL183C, strain NPR1, active compounds read low
[53] = locus YNL207W, strain RIO2, active compounds read low
[54] = locus YNL222W, strain SSU72, active compounds read low
[55] = locus YNL307C, strain MCK1 (second series), active compounds read low
[56] = locus YOL078W, strain AVO1, active compounds read low
[57] = locus YOL136C, strain PFK27, active compounds read low
[58] = locus YOR061W, strain CKA2, active compounds read low
[59] = locus YOR119C, strain RIO1, active compounds read low
[60] = locus YOR231W, strain MKK1, active compounds read low
[61] = locus YOR329C, strain SCD5, active compounds read low
[62] = locus YPL031C, strain PHO85, active compounds read low
[63] = locus YPL153C, strain RAD53, active compounds read low
[64] = locus YPL204W, strain HRR25, active compounds read low
[65] = locus YPL209C, strain IPL1, active compounds read low
[66] = locus YPL256C, strain CLN2, active compounds read low
[67] = locus YPR025C, strain CCL1, active compounds read low
[68] = locus YPR106W, strain ISR1, active compounds read low
[69] = locus YPR111W, strain DBF20, active compounds read low
[70] = strain NNK1, active compounds read low
[71] = strain TSCII, active compounds read low

Measured: normalized growth

CSc1n[nH]c(-c2cc(C(C)(C)C)oc2C)c1C#N
active: [26] 0.542 | [42] 0.776 | [66] 0.814
inactive: [1] 0.949 | [2] 0.951 | [3] 0.952 | [4] 0.967 | [5] 0.955 | [6] 0.953 | [7] 0.966 | [8] 0.967 | [9] 0.937 | [10] 0.933 | [11] 0.847 | [12] 0.964 | [13] 0.934 | [14] 0.952 | [15] 0.835 | [16] 0.834 | [17] 0.867 | [18] 0.962 | [19] 0.928 | [20] 0.95 | [21] 0.943 | [22] 0.979 | [23] 0.847 | [24] 0.833 | [25] 0.78 | [27] 0.86 | [28] 0.818 | [29] 0.908 | [30] 0.954 | [31] 0.744 | [32] 0.894 | [33] 0.883 | [34] 0.946 | [35] 0.897 | [36] 0.789 | [37] 0.949 | [38] 0.846 | [39] 0.914 | [40] 0.948 | [41] 0.908 | [43] 0.888 | [44] 0.885 | [45] 0.879 | [46] 0.945 | [47] 0.888 | [48] 0.938 | [49] 0.947 | [50] 0.892 | [51] 0.948 | [52] 0.815 | [53] 0.937 | [54] 0.944 | [55] 0.89 | [56] 0.943 | [57] 0.906 | [58] 0.909 | [59] 0.83 | [60] 0.847 | [61] 0.948 | [62] 0.824 | [63] 0.819 | [64] 0.818 | [65] 0.959 | [67] 0.948 | [68] 0.947 | [69] 0.94 | [70] 0.943 | [71] 0.925

CSc1sc(C(=O)Sc2ccccc2)cc1S(=O)(=O)C(C)C
active: [42] 0.688
inactive: [1] 0.994 | [2] 0.997 | [3] 0.995 | [4] 0.991 | [5] 1 | [6] 0.995 | [7] 0.996 | [8] 1 | [9] 0.999 | [10] 0.983 | [11] 0.962 | [12] 0.993 | [13] 0.976 | [14] 1 | [15] 0.966 | [16] 0.902 | [17] 0.958 | [18] 0.979 | [19] 0.983 | [20] 0.994 | [21] 0.987 | [22] 0.992 | [23] 0.956 | [24] 0.927 | [25] 0.95 | [26] 0.997 | [27] 1 | [28] 0.988 | [29] 0.911 | [30] 0.99 | [31] 0.937 | [32] 0.937 | [33] 0.941 | [34] 0.988 | [35] 0.971 | [36] 1 | [37] 0.953 | [38] 0.961 | [39] 0.94 | [40] 0.992 | [41] 1.02 | [43] 0.955 | [44] 0.945 | [45] 0.93 | [46] 0.985 | [47] 0.966 | [48] 0.979 | [49] 0.997 | [50] 0.961 | [51] 0.993 | [52] 0.941 | [53] 0.974 | [54] 0.997 | [55] 0.946 | [56] 0.975 | [57] 0.929 | [58] 0.95 | [59] 1 | [60] 0.921 | [61] 0.994 | [62] 0.972 | [63] 0.988 | [64] 0.948 | [65] 0.994 | [66] 0.969 | [67] 0.996 | [68] 0.997 | [69] 0.979 | [70] 0.977 | [71] 0.98

CCOC(=O)c1ccc(Cl)c(N=Cc2cc(Cl)cc(Cl)c2O)c1
active: [11] 0.544 | [15] 0.533 | [16] 0.319 | [17] 0.567 | [21] 0.472 | [23] 0.591 | [24] 0.511 | [25] 0.197 | [26] 0.238 | [27] 0.238 | [28] 0.501 | [29] 0.468 | [31] 0.298 | [33] 0.401 | [36] 0.37 | [37] 0.636 | [38] 0.527 | [39] 0.608 | [41] 0.594 | [42] 0.377 | [43] 0.432 | [44] 0.364 | [45] 0.389 | [47] 0.507 | [50] 0.404 | [52] 0.413 | [55] 0.381 | [57] 0.322 | [58] 0.326 | [59] 0.569 | [60] 0.301 | [62] 0.528 | [63] 0.421 | [64] 0.421 | [66] 0.317
inactive: [1] 0.955 | [2] 0.967 | [3] 0.943 | [4] 0.956 | [5] 0.948 | [6] 0.95 | [7] 0.946 | [8] 0.974 | [9] 0.953 | [10] 0.951 | [12] 0.959 | [13] 0.957 | [14] 0.969 | [18] 0.949 | [19] 0.951 | [20] 0.946 | [22] 0.969 | [30] 0.946 | [32] 0.964 | [34] 0.956 | [35] 0.622 | [40] 0.95 | [46] 0.955 | [48] 0.954 | [49] 0.951 | [51] 0.951 | [53] 0.956 | [54] 0.951 | [56] 0.956 | [61] 0.958 | [65] 0.954 | [67] 0.947 | [68] 0.961 | [69] 0.958 | [70] 0.957 | [71] 0.957
